This note sets out measurements from PubChem BioAssay (NCI).

Among the test systems are SK-MEL-2 melanoma; EKVX NSCLC; SN12C renal; UO-31 renal; TK-10 renal; ACHN renal; CAKI-1 renal; A498 renal; CCRF-CEM leukemia; MOLT-4 leukemia.
Common to all, as to assay: NCI-60 one-dose screen, 48 h (100 = growth as untreated, 0 = no growth, -100 = all killed)
Holding throughout (conditions): 10 µM unless noted

This is part of a sample that, as a whole, favours compounds with a hit. Of some 83,000 tested, about 20% had one in any assay.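 Values shown are percent growth following 48 h exposure of cells in 96-well plates to a single concentration of compound; below 10 was considered active.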 Unmarked numbers belong to inactive results. Calls of active or inactive are those of the source.

As to `Nc1cccc(-c2nc3sccn3c2-c2ccnc(NCCNS(=O)(=O)c3ccc(C(F)(F)F)cc3)n2)c1`, the growth in the test with SK-MEL-2 melanoma was 80.5%; in the test on EKVX NSCLC, 67.2%; in the test with SN12C renal, 63%; with UO-31 renal it was 15.8%; in the test with TK-10 renal, 86.1%; in the test on ACHN renal, 33.9%. The growth in the test with CAKI-1 renal is 39.1%; in the test on A498 renal, 34.1%; in the test on CCRF-CEM leukemia, 41.8%; in the test with MOLT-4 leukemia, 45.6%.

Turning to `O=C1c2c(c3c4ccccc4n(CCCCCCBr)c3c3[nH]c4ccccc4c23)C(=O)N1O`, the growth in the test with SK-MEL-2 melanoma is -19.4% (active); with EKVX NSCLC, 19.8%; in the test on SN12C renal, 8.36% (active); in the test on UO-31 renal, 0.628% (active); with TK-10 renal, 18.1%; in the test with ACHN renal it was 4.33% (active). The growth in the test on CAKI-1 renal was -23.7% (active); in the test with A498 renal, -9.63% (active); with CCRF-CEM leukemia, 3.53% (active); with MOLT-4 leukemia, 0.344% (active).

Take `COc1cc(C2NN=C3c4ccccc4CCC32)cc(OC)c1OC` (stereo not given): the growth in the test with SK-MEL-2 melanoma was 76.9%; in the test with EKVX NSCLC, 72.6%; with SN12C renal, 77.7%; with UO-31 renal, 41.4%; in the test with TK-10 renal, 94.1%; in the test on ACHN renal, 80.3%. In addition, the growth in the test on CAKI-1 renal was 65%; with A498 renal, 89.6%; in the test on CCRF-CEM leukemia it was 1.98% (active); with MOLT-4 leukemia, 60.5%.

Regarding `CCN(CC)c1ccc(N=O)cc1`, the growth in the test with SK-MEL-2 melanoma is 90.8%; with EKVX NSCLC, 91.1%; in the test with SN12C renal, 56.3%; with UO-31 renal, 26%; with TK-10 renal, 47.3%; in the test on ACHN renal, 6.07% (active). Also, the growth in the test on CAKI-1 renal was -13.4% (active); in the test with A498 renal it was 100%; in the test with CCRF-CEM leukemia, 21.4%; in the test on MOLT-4 leukemia, 44.9%.

Consider `COc1ccc(Nc2nc(N)nc3c2CCN(Cc2ccc(OC)cc2OC)C3=O)cc1`, for which the growth in the test on SK-MEL-2 melanoma was 93.7%; in the test on EKVX NSCLC, 81.5%; with SN12C renal, 70.7%; in the test with UO-31 renal, 60.3%; with TK-10 renal, 84.8%; in the test with ACHN renal, 80.7%. For the same molecule, the growth was 92.9% in the test with CAKI-1 renal, 76.8% in the test with A498 renal, 86.1% in the test on CCRF-CEM leukemia and 80.7% in the test with MOLT-4 leukemia.

In the case of `CCn1c2ccccc2c2cc(NC(=O)Nc3ccc([N+](=O)[O-])cc3C)ccc21`, the growth with SK-MEL-2 melanoma was 53%; with EKVX NSCLC it was 62.3%; in the test on SN12C renal it was 55.6%; in the test with UO-31 renal it was 23.6%; with TK-10 renal it was 53.8%; in the test on ACHN renal, 31.9%. Besides, the growth in the test on CAKI-1 renal was -4.18% (active); in the test with A498 renal it was 65.7%; in the test with CCRF-CEM leukemia, 9.61% (active); with MOLT-4 leukemia it was 17.9%.

For `CCc1ccc(-c2ccc(=O)n(-c3ccc(S(N)(=O)=O)cc3)n2)cc1`, the growth was 1.5% (active) in the test with SK-MEL-2 melanoma; 69.1% in the test with EKVX NSCLC; 58.4% in the test with SN12C renal; 38.4% in the test on UO-31 renal; 76.8% in the test with TK-10 renal; 60.3% in the test on ACHN renal. Further, the growth with CAKI-1 renal was 36.7%; in the test on A498 renal, 40.3%; with CCRF-CEM leukemia it was 27.9%; in the test on MOLT-4 leukemia, 16%.

As for `FC(F)(F)c1ccccc1-c1cn2c(ccc3ccccc32)n1`, the growth was 51.8% in the test with SK-MEL-2 melanoma; 88.5% with EKVX NSCLC; 88.3% with SN12C renal; 61.1% with UO-31 renal; 125% with TK-10 renal; 82.3% in the test on ACHN renal. For the same molecule, the growth in the test with CAKI-1 renal is 58.7%; in the test with A498 renal, 81.6%; in the test with CCRF-CEM leukemia it was 78.6%; in the test with MOLT-4 leukemia, 107%.

In the case of `O=C1CS/C(=N\Nc2cc(=O)[nH]c3ccccc23)N1c1ccccc1`, the growth with SK-MEL-2 melanoma was 100%; with EKVX NSCLC, 87.3%; in the test with SN12C renal, 94.1%; in the test on UO-31 renal, 69.7%; in the test with TK-10 renal, 111%; in the test with ACHN renal it was 93.6%. The growth with CAKI-1 renal was 81.3%; with A498 renal, 81.7%; in the test on CCRF-CEM leukemia, 86.2%; in the test with MOLT-4 leukemia it was 98.8%.

As to `O=C(O)c1cn(C2CC2)c2cc(N3CCN(C(=O)/C=C/c4ccc(Cl)cc4)CC3)c(F)cc2c1=O`, the growth in the test on SK-MEL-2 melanoma is 98.8%; in the test on EKVX NSCLC, 80.4%; with SN12C renal, 70.5%; in the test on UO-31 renal, -62.8% (active); in the test on TK-10 renal it was 105%; with ACHN renal, 76.7%. The growth was 73.8% in the test on CAKI-1 renal, 29% in the test with A498 renal, 64.8% in the test with CCRF-CEM leukemia and 57.8% in the test on MOLT-4 leukemia.

With `N=C(N)c1ccc(-c2ccc(-c3ccc4ccccc4c3)s2)cc1`, the growth in the test with SK-MEL-2 melanoma is 104%; in the test with EKVX NSCLC, 105%; with SN12C renal, 95.8%; with UO-31 renal, 84.6%; in the test with TK-10 renal, 27%; in the test with ACHN renal, 97.1%. Further, the growth in the test on CAKI-1 renal was 92.3%; in the test with A498 renal it was 91.3%; in the test on CCRF-CEM leukemia it was 64.1%; with MOLT-4 leukemia, 76.3%.

Turning to `NC1N=C(SCC(=O)N2CCN(c3cc4c(cc3F)c(=O)c(C(=O)O)cn4C3CC3)CC2)NC(=O)/C1=C/c1ccc(Cl)cc1` (stereo not given), the growth in the test on SK-MEL-2 melanoma is 108%; in the test with EKVX NSCLC it was 92.8%; in the test with SN12C renal, 99.4%; in the test on UO-31 renal, 79%; in the test with TK-10 renal, 107%; in the test on ACHN renal, 102%. Also, the growth is 91.2% in the test on CAKI-1 renal, 106% with A498 renal, 107% in the test on CCRF-CEM leukemia and 109% in the test on MOLT-4 leukemia.

Take `FC(F)(F)c1cccc(-c2cn3c(ccc4ccccc43)n2)c1`: the growth in the test on SK-MEL-2 melanoma is 102%; in the test on EKVX NSCLC, 85.4%; in the test on SN12C renal, 97%; in the test on UO-31 renal, 68.1%; in the test on TK-10 renal, 122%; with ACHN renal, 90.3%. Further, the growth with CAKI-1 renal is 71.4%; in the test on A498 renal it was 94.9%; with CCRF-CEM leukemia, 105%; in the test with MOLT-4 leukemia, 104%.
